Experimental data taken from the supplement of paper PMC5499739.
Whole data set: some 16,000 sequences, median “Z-score” near -0.37, cut for the highest 2% near 3.1. This excerpt belongs to a sample that is enriched for the highest values.

System: RBM10 RRM1-ZnF-RRM2 (GST-tagged construct)
Assay: RNAcompete 7-mer binding Z-score; higher = stronger binding preference
Method in brief: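 GST-tagged RBM10 constructs (20 pmol) were mixed with a designed pool of 241 399 RNAs up to 41 nt (1.5 nmol), transcribed from microarray-derived DNA templates. Mixing was in 1 ml Hepes pH 7.8 buffer with KCl, NaCl, glycerol, DTT, BSA and glutathione Sepharose beads. Binding ran 30 min at 4°C, followed by four 2-min washes at 4°C, and bound RNA was identified by microarray hybridisation. Each heptamer motif received a one-sided Z-score for enrichment across probes containing it.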

Sequence	RNAcompete 7-mer binding Z-score
ACGGGAA	2.76
GGGUACU	2.05
AUUACAC	-0.537
UGUAGGG	3.34
UGUAGCC	-0.624
UGGAAGG	3.68
CUAAGGA	0.286
GGUAUGG	4.03
AUGGGCA	2.7
GGGAAGU	2.76
UGGGUGU	2.62
AACAAAG	0.355
CUGGGAA	1.36
CCGGGGU	1.71
GUUAACU	-0.398
GAAGGAU	3.32
AUAGGGG	4.15
UAGCGGA	1.01
AUCUCGC	-0.894
CGUUCUC	-0.763
CGGGUCC	0.723
UUGUCAA	-0.741

Sequence	RNAcompete 7-mer binding Z-score
ACGGGUA	2.22
UAGGAGA	1.78
UGGGGUU	2.78
CUCACAG	-0.351
AAAAAUU	-0.435
UGAAGGC	1.21
GUGGGGG	4.18
UCUGUGG	0.199
AGGGAUG	4.22
GUCAGUU	-0.289
CGAAGGA	1.62
GGGAGGG	4.06
ACGGCGG	1.11
GGAGGGG	4.18
CGGUUGG	1.91
GUGUUCA	-0.442
ACGGGGA	2.84
GUGGAAA	2.46
CUAGUGC	-0.486
UGGUAGC	1.01
GGGUGUA	3.09
AAGAUAA	-0.0233

Sequence	RNAcompete 7-mer binding Z-score
GGGAUGA	3.59
UGAUUCC	-0.668
GUGCUAG	0.268
UGCUGCG	-0.34
UGGGCGC	0.989
AUUGGGG	3.16
GAUGGGA	3.8
UUGUGGG	2.44
AGAGUGG	2.77
GGGAACG	3.86
CGCACCC	-0.748
CUGCCAG	-0.606
AUGUGGC	0.84
GAAAUCG	0.195
UAUGAGG	1.54
CCCACCC	-0.337
CUCCGUC	-0.894
CUAGGGU	2
ACCUCCG	-0.737
GAGGGAA	3.6
UGAGGAG	1.94
GAAUGGU	2.65

Sequence	RNAcompete 7-mer binding Z-score
GGCAACU	0.0532
AUAAUGG	1.84
GAAGGGA	4.75
CCGGGUG	1.62
AGGGGUA	3.66
GCGGGGU	3.77
GCAAGUG	0.709
AACCUAA	-0.734
GGCCGGU	0.279
GAAAAAG	1.52
UCUUAUU	-0.803
UAGGUAG	2.27
AGGGCGG	2.23
CGGUGAG	1.64
GACCGAU	-0.479
AUGAAGG	2.82
UGCGCUG	-0.103
CGGGGAA	2.76
AUGAGGU	1.83
ACGGAAC	0.785
CUUUAUA	-0.752
CUGGCGG	0.541

Sequence	RNAcompete 7-mer binding Z-score
CGGUGUA	0.873
AGAAAGG	4.73
UUUGAUC	-0.719
GGUGUGU	1.42
GUGUGGU	1.87
AGGGUUA	3.86
GCACUAG	-0.0161
ACAGAUC	-0.508
GCUUGUG	-0.479
AUAGGUG	2.41
UAUUCAA	-0.606
AUUCCGG	-0.559
CGAGGCU	0.217
CGCUAAU	-0.628
GGGGGAG	2.6
GAGAAGA	1.04
GAAGGGC	3.32
AGUAAGG	3.47
CGCGGGG	2.32
AGUAGGA	3.08
GUAUUGA	-0.107
CUAGGGA	1.6
